The values that follow come from PubChem BioAssay (NCATS).

A short description of experiment [1]: Quantitative high throughput screen for delayed death inhibitors of the malarial parasite plastid, 96 hour incubation (AID 488745). Further: series mostly up to about 29 µM; on the % scale 0 is the no-effect control and ±100 the full control effect; nearly all actives have a fitted effect of over 70% in size. The procedure, abridged:
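Decreased firefly luciferase luminescence indicates inhibited growth of reporter-integrated P. falciparum after two generations (96 h, 37 C, 5% CO2). Infected erythrocytes at 0.1% parasitemia, 2% hematocrit, in Albumax-supplemented RPMI 1640.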

Experiment [2] in a line: Quantitative high throughput screen for delayed death inhibitors of the malarial parasite plastid, 48 hour incubation (AID 488752). Further: on the % scale 0 is the no-effect control and ±100 the full control effect; nearly all actives have a fitted effect of over 65% in size. The method in brief: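 One-generation (48 h) growth assay: a decrease in luciferase signal from an integrated reporter in P. falciparum-infected red cells (0.1% parasitemia, 2% hematocrit) after compound exposure at 37 C indicates parasite inhibition.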

The target of experiment [3] is Thioredoxin reductase 1, cytoplasmic (Rattus norvegicus) (UniProt O89049). The experiment in a line: qHTS Assay for Substrates of Mammalian Selenoprotein Thioredoxin Reductase 1 (TrxR1) (AID 488772).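 Further: series mostly up to about 57 µM; 0% is about no effect; a drop in NADPH fluorescence below the no-compound background marks a TrxR1 substrate.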 The procedure, abridged:
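In this dual-purpose format, potential substrates are identified from the first fluorescence read after selenite addition, not from the 8-minute delta. Rat enzyme is preincubated with NADPH and then with compound at ~22 deg C.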
For orientation: Quantitative high-throughput screening tests each substance at several concentrations.

For experiment [4] the target is unchanged. The experiment can be described thus: qHTS Assay for Inhibitors of Mammalian Selenoprotein Thioredoxin Reductase 1 (TrxR1) (AID 488773).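 Further: drop in NADPH fluorescence over an 8 min run after selenite addition; series mostly up to about 57 µM; on the % scale 0 is the no-effect control and ±100 the full control effect; nearly all actives have a fitted effect of over 40% in size.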 The conditions noted are these: Potency: inhibition. The procedure, abridged: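 Inhibition is scored from the loss of NADPH fluorescence between first and last reads of an 8-min kinetic run. Selenite (400 uM) was the substrate, added after 15 min compound preincubation at room temperature.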

The target in experiment [5] is Flap endonuclease 1 (Homo sapiens) (UniProt P39748). The experiment can be described thus: qHTS Validation Assay for the Inhibitors of Human Flap endonuclease 1 (FEN1) (AID 488816). Further: on the % scale 0 is the no-effect control and ±100 the full control effect. The procedure, abridged: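 Enzyme reagent 10 nM; cpds pinned; 15 min RT preinc.; substrate 50 nM final; reads t=0 and 15 min; no-enzyme buffer wells as neg. control; normalized data, 4-parameter Hill fit.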
Flap endonuclease 1 (Homo sapiens), sequence (P39748 whole entry, looked up): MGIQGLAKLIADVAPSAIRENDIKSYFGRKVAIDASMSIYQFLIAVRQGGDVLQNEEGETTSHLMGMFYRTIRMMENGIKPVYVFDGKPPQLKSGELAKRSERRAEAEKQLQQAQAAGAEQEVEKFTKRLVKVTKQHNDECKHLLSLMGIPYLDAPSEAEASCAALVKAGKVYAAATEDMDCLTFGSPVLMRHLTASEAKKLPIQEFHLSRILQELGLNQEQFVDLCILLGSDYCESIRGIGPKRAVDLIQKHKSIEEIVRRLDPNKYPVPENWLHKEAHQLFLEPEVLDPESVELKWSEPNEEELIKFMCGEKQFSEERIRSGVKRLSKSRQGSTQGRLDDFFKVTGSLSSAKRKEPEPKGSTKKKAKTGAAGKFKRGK

In experiment [6] the target is M-phase phosphoprotein 8 (Homo sapiens) (UniProt Q99549). The experiment can be described thus: qHTS Validation Assay for Inhibitors for MPP8 Chromodomain Interactions with Methylated Histone Tails (AID 488949).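 Further: 50 nM MPP8 with 50 nM peptide preformed then compounds added for 30 min; AlphaScreen signal from MPP8 chromodomain bound to biotinylated H3K9me3 peptide; top concentration of the series differs between compounds; on the % scale 0 is the no-effect control and ±100 the full control effect; nearly all actives have a fitted effect of over 55% in size.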 The procedure, abridged:
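50 nM MPP8 + 50 nM b-H3K9me3 peptide, PBS pH 7.4/0.01% Tween-20, 30 min RT; + cpd 30 min RT; + AlphaScreen donor/Ni-chelate acceptor beads 10 ug/mL final, 30 min dark; luminescence read.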

Experiment [7] deals with Chromobox protein homolog 1 (Homo sapiens) (UniProt P83916). The experiment can be described thus: qHTS Validation Assay for Inhibitors of HP1-beta Chromodomain Interactions with Methylated Histone Tails (AID 488953).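 Further: loss of AlphaScreen luminescence from HP1-beta binding biotinylated H3K9me3 peptide; series mostly up to about 110 µM; on the % scale 0 is the no-effect control and ±100 the full control effect; nearly all actives have a fitted effect of over 50% in size.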 The method in brief: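 AlphaScreen proximity signal from streptavidin donor and nickel chelate acceptor beads (final 10 ug/mL) after 30 min dark incubation. Compounds had 30 min at room temperature with preformed complex of 50 nM HP1-beta and 50 nM b-H3(1-18)K9me3 in PBS pH 7.4 with 0.01% Tween-20.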
Chromobox protein homolog 1 (Homo sapiens), sequence (P83916 whole entry, looked up): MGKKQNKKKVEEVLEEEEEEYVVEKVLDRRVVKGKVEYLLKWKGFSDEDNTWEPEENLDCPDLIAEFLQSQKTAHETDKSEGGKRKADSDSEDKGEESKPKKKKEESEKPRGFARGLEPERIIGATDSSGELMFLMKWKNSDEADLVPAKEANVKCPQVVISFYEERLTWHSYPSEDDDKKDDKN

Experiment [8] deals with Methanococcus maripaludis chaperonin (MmCpn) (UniProt Q6LX38). The experiment in a line: High-Throughput Screening for Modulators of Cytosolic Chaperonin Activity: MmCpn Primary Screen (AID 488978).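 Further: 50 nM MmCpn enzyme hydrolysing 30 µM ATP at 37 °C; 0% is about no effect.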 The method in brief: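 Steps: chaperonin 50 nM final; add compound, 5 min RT; start with ATP, 30 uM final; hold 10 min at 37C; add ADP Transcreener HTRF reagent, 5 min; read ex 320, em 590 and 665 nm.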
Methanococcus maripaludis chaperonin (MmCpn), sequence (Q6LX38 1-543): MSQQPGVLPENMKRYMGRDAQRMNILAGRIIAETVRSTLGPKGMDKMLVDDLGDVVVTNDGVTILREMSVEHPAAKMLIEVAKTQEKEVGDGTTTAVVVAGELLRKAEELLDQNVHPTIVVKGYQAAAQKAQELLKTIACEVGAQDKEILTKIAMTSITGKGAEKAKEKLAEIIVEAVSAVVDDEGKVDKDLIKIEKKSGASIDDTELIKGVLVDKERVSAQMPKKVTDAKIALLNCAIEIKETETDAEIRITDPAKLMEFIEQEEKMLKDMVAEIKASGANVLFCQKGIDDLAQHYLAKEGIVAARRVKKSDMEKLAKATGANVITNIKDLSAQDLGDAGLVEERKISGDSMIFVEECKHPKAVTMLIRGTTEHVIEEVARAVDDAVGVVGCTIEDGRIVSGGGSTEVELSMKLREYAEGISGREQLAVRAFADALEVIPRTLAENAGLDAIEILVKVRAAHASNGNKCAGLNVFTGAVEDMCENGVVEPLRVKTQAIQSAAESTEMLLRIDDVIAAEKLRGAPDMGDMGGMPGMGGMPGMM

The target of experiment [9] is Transient receptor potential cation channel subfamily V member 1 (Homo sapiens) (UniProt Q8NER1). The experiment in a line: HTS Assay for Compounds that Act as Enhancers of the Vanilloid Receptor 1 (AID 488979). Further: 0% is about no effect. The procedure, abridged: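 TRPV1 cells loaded with Fluo-8 calcium dye; compound added and Ca2+ signal (ex 480/em 520 nm) followed 3 min, then capsaicin at EC20 added and read 2 more min to detect enhancement.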
Transient receptor potential cation channel subfamily V member 1 (Homo sapiens), sequence (Q8NER1 whole entry, looked up): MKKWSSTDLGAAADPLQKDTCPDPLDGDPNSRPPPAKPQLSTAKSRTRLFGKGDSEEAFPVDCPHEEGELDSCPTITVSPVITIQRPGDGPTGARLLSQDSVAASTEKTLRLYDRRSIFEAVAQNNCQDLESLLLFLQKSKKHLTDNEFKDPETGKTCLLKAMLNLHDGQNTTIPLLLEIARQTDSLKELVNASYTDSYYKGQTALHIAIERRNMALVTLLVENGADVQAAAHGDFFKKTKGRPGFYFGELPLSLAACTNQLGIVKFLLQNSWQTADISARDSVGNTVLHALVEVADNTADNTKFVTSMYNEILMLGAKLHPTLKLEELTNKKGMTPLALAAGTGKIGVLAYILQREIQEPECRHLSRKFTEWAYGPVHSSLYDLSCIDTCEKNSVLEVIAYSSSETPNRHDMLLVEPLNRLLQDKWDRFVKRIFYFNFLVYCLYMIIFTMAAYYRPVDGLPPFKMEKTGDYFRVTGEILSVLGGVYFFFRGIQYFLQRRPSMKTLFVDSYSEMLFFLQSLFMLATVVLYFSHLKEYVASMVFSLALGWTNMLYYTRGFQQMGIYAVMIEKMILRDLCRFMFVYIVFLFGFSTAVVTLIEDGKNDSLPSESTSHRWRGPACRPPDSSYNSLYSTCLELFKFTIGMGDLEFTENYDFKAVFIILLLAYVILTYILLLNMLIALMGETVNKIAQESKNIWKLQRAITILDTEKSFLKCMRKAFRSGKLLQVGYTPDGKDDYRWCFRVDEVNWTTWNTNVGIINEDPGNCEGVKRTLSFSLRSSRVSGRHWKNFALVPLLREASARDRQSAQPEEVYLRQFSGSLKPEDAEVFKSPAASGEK

The target of experiment [10] is D(1A) dopamine receptor (Homo sapiens) (UniProt P21728). The experiment can be described thus: HTS Assay for Allosteric Agonists of the Human D1 Dopamine Receptor: Primary Screen for Agonists (AID 488981). Further: 0% is about no effect. The method in brief: (§1)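 Tetracycline-induced HEK293 Trex D1 cells with forced coupling to calcium, loaded with no-wash calcium dye; kinetic fluorescence read 180 s after compound addition for agonism, then a further 180 s after an EC20 dopamine challenge for potentiation.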
D(1A) dopamine receptor (Homo sapiens), sequence (P21728 whole entry, looked up): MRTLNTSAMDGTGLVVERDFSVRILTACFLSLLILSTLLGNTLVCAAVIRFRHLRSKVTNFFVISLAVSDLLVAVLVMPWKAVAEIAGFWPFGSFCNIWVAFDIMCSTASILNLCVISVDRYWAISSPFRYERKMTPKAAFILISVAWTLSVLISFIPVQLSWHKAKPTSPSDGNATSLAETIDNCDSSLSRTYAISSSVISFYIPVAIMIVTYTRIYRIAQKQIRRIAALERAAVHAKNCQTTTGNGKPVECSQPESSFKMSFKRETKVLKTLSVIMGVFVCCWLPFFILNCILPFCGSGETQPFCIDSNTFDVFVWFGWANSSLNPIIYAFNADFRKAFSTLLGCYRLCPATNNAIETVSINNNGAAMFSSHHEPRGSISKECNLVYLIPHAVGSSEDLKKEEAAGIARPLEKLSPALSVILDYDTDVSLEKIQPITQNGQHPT

Experiment [11] shares this target. The experiment in a line: HTS Assay for Allosteric Agonists of the Human D1 Dopamine Receptor: Primary Screen for Potentiators (AID 488982). Further: 0% is about no effect. The procedure, abridged:
as §1

The target is the same in experiment [12]. The experiment in a line: HTS Assay for Allosteric Agonists of the Human D1 Dopamine Receptor: Primary Screen for Antagonists (AID 488983).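 Further: calcium flux response to an EC80 dopamine challenge measured with no-wash dye; nearly all actives have a fitted effect of over 65% in size.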 Further: potency means the concentration at half of the fitted maximal effect. The procedure, abridged: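 Calcium-flux read-out in inducible HEK293 T-REx cells expressing D1, dye-loaded 30–90 min at room temperature. Kinetic reads: 180 s after compound (agonist phase), then 180 s after an EC80 dopamine challenge.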

The nature of experiment [13]: Validation screen for small molecules that induce genotoxicity in human embryonic kidney (HEK293T) cells expressing luciferase-tagged ELG1 (AID 493106). Further: 0% is about no effect. The method in brief: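 ELG1-luciferase reporter readout (ONE-Glo, 30 min, room temperature) after 16 hr compound treatment at 37 °C of HEK293T cells at 2,000 per well. Rising luminescence flags genotoxic stress.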

Experiment [14] addresses ATPase family AAA domain-containing protein 5 (Homo sapiens) (UniProt Q96QE3). The experiment can be described thus: Validation screen for small molecules that inhibit ELG1-dependent DNA repair in human embryonic kidney (HEK293T) cells expressing luciferase-tagged ELG1 (AID 493107).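 Further: series mostly up to about 46 µM; on the % scale 0 is the no-effect control and ±100 the full control effect; inhibitors lower the ELG1-luciferase luminescence signal; nearly all actives have a fitted effect of over 70% in size.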 The method in brief:
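Luciferase read-out, ONE-Glo, 30 min at room temperature, follows 16 h co-exposure at 37 C of compound and the DNA-damaging agent 5-fluorouridine. Cells: HEK293T with ELG1-luciferase fusion, 2,000 per well, DMSO as vehicle.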

Experiment [15] concerns the target Thyrotropin-releasing hormone receptor (Homo sapiens) (UniProt P34981). The experiment in a line: qHTS for Small Molecule Agonists and Allosteric Enhancers of Human TRH Receptor: Validation Screen for Agonists (AID 493127;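 active means calcium activation more than 3 SD above the typical response in the agonist read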;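 further: intracellular calcium rise by fluo-8 fluorescence before TRH EC20 addition; 0% is about no effect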). The conditions noted are these: TRH receptor agonist cell assay; at 2 µM; stronger effect = higher value. The procedure, abridged:
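Compound-evoked intracellular calcium release in fluo-8-loaded TRHR cells, read kinetically on FDSS (Ex 480/Em 530, 1 s/cycle) after 23 nL pintool transfer. Agonist phase preceded 10 nM TRH EC20 addition.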

A short description of experiment [16]: Nrf2 qHTS screen for inhibitors: Validation (AID 493153; active means well fitted inhibition curve with a large enough effect in the main read-out, with a control signal flat, not every such curve was filed as active). To be noted: Potency: luciferase luminescence; viability change: measured here: cytotoxicity max response. The procedure, abridged: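 Concentration-response on A549 ARE_Fluc reporter cells exposed 18-24 h at 37 C, 5% CO2. Cytotoxicity read first by CellTiter-Fluor fluorescence (Ex 405/Em 525), then Nrf2 inhibition by BugLite luminescence after 15 min.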

A short description of experiment [17]: qHTS for Inhibitors of Cell Surface uPA Generation: Validation Assay (AID 493164).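 Further: RAW 264.7 macrophage cells exposed to compound for 18 h; 0% is about no effect.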 The method in brief: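 ATP-Lite luminescence read-out: ATP remains high when uPA activity-dependent LF translocation into the cytoplasm is blocked. RAW 264.7 cells, 18 h compound exposure at 37 C; 7-point titration, 2.45 nM to 38.3 uM final.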
In experiment [18] the target is Thyrotropin receptor (Homo sapiens) (UniProt P16473). The experiment in a line: qHTS Assay for Antagonists of the Thyroid Stimulating Hormone Receptor (AID 488980). Further: series mostly up to about 58 µM; 0% is about no effect. The method in brief: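 Readout is cAMP by HTRF competition between cellular cAMP and cAMP-d2 for a cryptate-labelled antibody. Antagonism was assessed in TSHR-transfected HEK293 cells stimulated with 4 nM TSH (EC80, final) in the presence of RO 20-1724.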
Thyrotropin receptor (Homo sapiens), sequence (P16473 whole entry, looked up): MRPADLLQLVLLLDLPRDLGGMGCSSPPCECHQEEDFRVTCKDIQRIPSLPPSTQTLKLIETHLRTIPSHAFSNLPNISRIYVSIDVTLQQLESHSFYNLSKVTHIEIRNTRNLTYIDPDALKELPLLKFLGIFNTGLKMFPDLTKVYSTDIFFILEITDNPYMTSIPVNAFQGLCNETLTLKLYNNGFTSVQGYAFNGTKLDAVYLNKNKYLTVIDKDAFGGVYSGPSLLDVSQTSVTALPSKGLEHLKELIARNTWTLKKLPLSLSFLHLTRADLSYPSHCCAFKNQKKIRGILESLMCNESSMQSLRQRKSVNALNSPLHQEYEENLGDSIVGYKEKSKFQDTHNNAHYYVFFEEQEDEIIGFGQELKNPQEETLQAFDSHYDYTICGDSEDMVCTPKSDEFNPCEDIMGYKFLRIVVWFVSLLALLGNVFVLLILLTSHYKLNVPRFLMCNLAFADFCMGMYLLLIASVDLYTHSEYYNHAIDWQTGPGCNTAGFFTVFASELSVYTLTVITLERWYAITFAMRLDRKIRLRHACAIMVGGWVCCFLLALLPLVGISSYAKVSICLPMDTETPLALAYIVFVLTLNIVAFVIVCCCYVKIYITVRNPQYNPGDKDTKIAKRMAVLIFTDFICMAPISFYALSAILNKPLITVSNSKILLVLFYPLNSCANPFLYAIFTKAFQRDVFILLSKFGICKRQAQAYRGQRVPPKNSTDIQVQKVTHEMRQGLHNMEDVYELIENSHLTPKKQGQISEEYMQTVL

Records with an inconclusive call do not appear. Calls of active or inactive are those of the source. Unless noted, the call rests on the fitted dose curve; in most records, active means well fitted curve in the direction sought with a large enough effect; inconclusive means small, poorly fitted or top-dose-only effect, or another doubt; inactive means no such curve, though single readings can be large; an effect the other way counts as inactive or inconclusive.

M-phase phosphoprotein 8 (Homo sapiens), sequence (Q99549 whole entry, looked up): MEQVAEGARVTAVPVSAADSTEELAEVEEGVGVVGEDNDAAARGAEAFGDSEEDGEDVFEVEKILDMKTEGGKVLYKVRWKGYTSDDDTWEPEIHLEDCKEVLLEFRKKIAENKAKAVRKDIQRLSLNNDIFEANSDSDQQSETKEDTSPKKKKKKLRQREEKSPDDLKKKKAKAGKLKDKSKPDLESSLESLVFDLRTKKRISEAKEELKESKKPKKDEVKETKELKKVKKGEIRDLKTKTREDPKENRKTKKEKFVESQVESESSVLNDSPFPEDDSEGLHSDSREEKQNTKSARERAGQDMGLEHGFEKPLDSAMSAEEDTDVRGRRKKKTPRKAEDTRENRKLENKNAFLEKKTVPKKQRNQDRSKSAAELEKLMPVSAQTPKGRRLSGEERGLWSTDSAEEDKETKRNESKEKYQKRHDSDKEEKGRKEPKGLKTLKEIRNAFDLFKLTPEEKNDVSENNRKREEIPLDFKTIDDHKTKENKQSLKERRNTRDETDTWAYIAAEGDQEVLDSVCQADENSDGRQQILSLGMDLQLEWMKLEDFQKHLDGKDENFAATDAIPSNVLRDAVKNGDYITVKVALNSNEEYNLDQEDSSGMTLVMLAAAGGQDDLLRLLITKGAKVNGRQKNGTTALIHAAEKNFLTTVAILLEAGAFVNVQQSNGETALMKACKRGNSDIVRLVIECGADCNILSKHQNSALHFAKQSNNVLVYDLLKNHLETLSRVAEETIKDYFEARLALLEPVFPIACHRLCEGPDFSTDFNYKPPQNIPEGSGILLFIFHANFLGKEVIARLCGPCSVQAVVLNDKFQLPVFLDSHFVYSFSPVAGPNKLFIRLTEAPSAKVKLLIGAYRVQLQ
Thioredoxin reductase 1, cytoplasmic (Rattus norvegicus), sequence (O89049 whole entry, looked up): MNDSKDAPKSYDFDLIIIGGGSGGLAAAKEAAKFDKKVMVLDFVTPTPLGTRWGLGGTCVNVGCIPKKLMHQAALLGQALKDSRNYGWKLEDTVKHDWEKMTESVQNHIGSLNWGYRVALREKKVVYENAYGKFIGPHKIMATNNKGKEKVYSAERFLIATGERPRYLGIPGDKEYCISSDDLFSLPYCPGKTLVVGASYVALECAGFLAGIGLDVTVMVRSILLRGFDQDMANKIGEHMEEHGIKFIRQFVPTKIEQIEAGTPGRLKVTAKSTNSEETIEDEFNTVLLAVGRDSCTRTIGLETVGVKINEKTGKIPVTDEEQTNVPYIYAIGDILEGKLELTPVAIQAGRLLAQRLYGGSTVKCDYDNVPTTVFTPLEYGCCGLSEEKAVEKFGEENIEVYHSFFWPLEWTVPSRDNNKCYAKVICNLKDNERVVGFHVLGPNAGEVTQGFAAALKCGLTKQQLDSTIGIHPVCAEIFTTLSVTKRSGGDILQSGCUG
Thyrotropin-releasing hormone receptor (Homo sapiens), sequence (P34981 whole entry, looked up): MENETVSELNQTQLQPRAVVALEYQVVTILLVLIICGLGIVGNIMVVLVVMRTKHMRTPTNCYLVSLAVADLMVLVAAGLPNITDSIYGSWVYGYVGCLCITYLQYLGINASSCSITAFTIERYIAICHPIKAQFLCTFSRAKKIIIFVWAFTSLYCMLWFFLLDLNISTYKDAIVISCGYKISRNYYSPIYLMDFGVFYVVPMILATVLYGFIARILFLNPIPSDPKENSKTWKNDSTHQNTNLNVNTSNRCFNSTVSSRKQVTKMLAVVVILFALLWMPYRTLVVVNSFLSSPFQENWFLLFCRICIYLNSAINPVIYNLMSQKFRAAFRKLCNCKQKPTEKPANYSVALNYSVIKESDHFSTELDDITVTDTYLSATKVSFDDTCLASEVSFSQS

In the case of `CC(N)c1cccc(Cl)c1Cl` (configuration not stated), the Potency result in experiment [1], in [2], in experiment [4], in experiment [5], in experiment [6] and in [7] was “inactive” each time. Further, the Potency result in [10], in experiment [11], in experiment [12], in [13], in experiment [14] and in [16] was “inactive” throughout. Further, the result in experiment [3], in experiment [8], in experiment [9] and in [17] was inactive. In [15], the activation is -0.188% (inactive). The molecule further showed a viability change in experiment [16] of 5.17%.
In the case of `CN1CCc2cccc(Cl)c2CC1`, the Potency result in [1], in experiment [2], in experiment [4], in experiment [5], in experiment [6] and in [10] was “inactive” each time. The Potency entry in experiment [11], in [13], in [14] and in experiment [16] was “inactive” throughout. Besides, the outcome in experiment [3], in [8], in [9], in experiment [18] and in [17] was inactive. Besides, the Potency in experiment [12] was 2.51 µM (active). The activation in experiment [15] is 1.31% (inactive). In experiment [16], this molecule yielded a viability change of 2.9%.
Consider `CN(C(=O)Cc1ccc(Cl)c(Cl)c1)C(CN1CCCC1)c1cccc(OCC(=O)O)c1` (configuration not stated), for which the Potency result in [1], in [2], in experiment [4], in experiment [5], in [6] and in experiment [7] was “inactive” throughout. Also, the Potency entry in experiment [10], in experiment [11], in [12] and in experiment [14] was “inactive” each time. Besides, the molecule was classed as inactive in experiment [3], in [8], in experiment [9], in experiment [18] and in [17]. The activation in experiment [15] is 0.25% (inactive).
`CCCN(CCC)C1Cc2cc(OC)c(OC)cc2C1`: the Potency entry in experiment [1], in experiment [2], in [4], in experiment [5], in experiment [6] and in [7] was “inactive” throughout. In addition, the Potency entry in experiment [10], in [11], in [12], in experiment [13], in [14] and in experiment [16] was “inactive” in each case. Besides, the call in experiment [3], in experiment [8], in [9], in experiment [18] and in experiment [17] was inactive. In addition, the activation in experiment [15] was -2.94% (inactive). The molecule further displayed a viability change in [16] of 11.4%.
As for `COc1ccc2[nH]cc(CCN)c2c1`, the Potency entry in experiment [1], in [2], in [4], in experiment [5], in [6] and in experiment [7] was “inactive” throughout. Moreover, the Potency entry in [10], in experiment [11], in experiment [12], in experiment [13] and in experiment [14] was “inactive” each time. In addition, the result in experiment [3], in [8], in experiment [9], in [18] and in experiment [17] was inactive. Further, the activation in experiment [15] is -2.62% (inactive).
With `CCCn1c(C)c(C(=O)c2ccc3ccccc3c2)c2ccccc21`, the Potency result in experiment [1], in experiment [2], in [4], in [5], in [6] and in experiment [10] was “inactive” in each case. For the same molecule, the Potency result in experiment [11] and in [12] was “inactive” throughout. The result in experiment [3], in [8], in experiment [9], in experiment [18] and in experiment [17] was inactive. Also, the activation in [15] was -5.69% (inactive).
In the case of `c1ccc2c(N3CCNCC3)cccc2c1`, the Potency result in experiment [1], in experiment [2], in experiment [4], in [5], in [6] and in [7] was “inactive” each time. Besides, the Potency result in experiment [10], in experiment [11] and in experiment [14] was “inactive” throughout. Besides, the molecule was classed as inactive in [3], in experiment [8], in [9], in [18] and in experiment [17]. In addition, the activation in experiment [15] was 1.75% (inactive).
